Calls of active or inactive are those of the source.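 The calls were made as follows, unless noted: active = compound that reduces growth-factor-driven endothelial tube area in a mixed cell culture, no cutoff stated; inactive = the rest.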
Legend:
[1] = Wnt pathway potentiators raising nuclear beta-catenin – imaging, WNT3A-conditioned medium, mouse C2C12, NPC library, primary screen (AID 1117326; in the data active = nuclear beta-catenin stimulation mostly above about 4.2%, no sharp cut-off; inactive = mostly below about 10%; also: reference of the scale not given here); settings: stronger effect = higher value
[2] = stimulators of insulin release from INS-1E, primary screen, cell-based, 5 mM glucose, NPC library (AID 1117329;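 active = compound raises insulin release from rat beta cells at 5 mM glucose, no numeric limit stated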; also: reference of the scale not given here); settings: rat INS-1E insulin secretion, at 10 µM, stronger effect = higher value
[3] = growth inhibition of GSK3B-pretreated HCT116 cells – cell-based, CellTiter-Glo, 0.2 to 20 µM (AID 1117336;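 active = compounds lowering colon cancer cell viability after pretreatment blocking the GSK3B kinase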); settings: HCT116 viability after GSK3B inhibitor, at 20 µM, stronger effect = higher value
[4] = inhibition of endothelial tube formation, primary screen, imaging, VEGF stimulated, CD31 staining, tube area, NPC library (AID 1117340); settings: VEGF-stimulated ADSC/ECFC co-culture, at 10 µM, stronger effect = higher value
[5] = GLP1 release stimulators, primary, NCI-H716, NPC library (AID 1117341;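 active = compound raises GLP1 secretion from the human gut endocrine cells, with no numeric limit stated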; also: reference of the scale not given here); settings: NCI-H716 cells, at 10 µM, stronger effect = higher value
[6] = HCT116 colon cancer cell growth inhibition, primary screen, CellTiter-Glo luminescence, NPC library (AID 1117342;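 active = compounds that lower survival of HCT116 colon cancer cells in the luminescence readout, no numeric limit stated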); settings: at 20 µM (top of the series)
[7] = reduced SW480 viability measured with CellTiter-Glo, NPC library, primary (AID 1117343;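 active = compounds that lower viability of the colon cancer cells in the luminescence readout, with no numeric limit stated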); settings: CellTiter-Glo luminescence; at 20 µM (top of the series)
[8] = NPC library primary testing for decreased DLD-1 cell viability via CellTiter-Glo (AID 1117346;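 active = compounds that lower survival of DLD-1 colon cancer cells in the luminescence readout, no cutoff given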); settings: DLD-1 viability, CellTiter-Glo luminescence; at 20 µM (top of the series)

C[N+]1(CC2COC(c3ccccc3)(C3CCCCC3)O2)CCCCC1 (centres undefined)
inactive: nuclear beta-catenin stimulation ([1]; at 10 µM) -2.3% | insulin secretion stimulation [2] 5% | viability decrease [3] -13.4% | tube area decrease [4] 10.1% | GLP1 secretion stimulation [5] -2.3% | inhibition of viability [6] 28.7% | viability decrease (inhibition) [7] 7.6% | viability decrease (inhibition) [8] 3.2%
-1.4%: nuclear beta-catenin stimulation ([1]; stimulation, at 2 µM)

COc1cc(C(=O)N2CCCCCCC2)cc(OC)c1OC
inactive: nuclear beta-catenin stimulation ([1]; at 10 µM) 0.9% | insulin secretion stimulation [2] 5% | viability decrease [3] -2.3% | tube area decrease [4] -2.6% | GLP1 secretion stimulation [5] 2.6% | inhibition of viability [6] 17.8% | viability decrease (inhibition) [7] -7.8% | viability decrease (inhibition) [8] 7.8%
-1.2%: nuclear beta-catenin stimulation ([1]; stimulation, at 2 µM)

O=C(Nc1ncc([N+](=O)[O-])s1)c1cccs1
active: tube area decrease [4] 46.3% | viability decrease (inhibition) [8] 67.5%
inactive: nuclear beta-catenin stimulation ([1]; at 10 µM) -2.8% | insulin secretion stimulation [2] -0.4% | viability decrease [3] 45.8% | GLP1 secretion stimulation [5] -0.9% | inhibition of viability [6] 41.2% | viability decrease (inhibition) [7] 43.6%
-1.2%: nuclear beta-catenin stimulation ([1]; stimulation, at 2 µM)

CCCCCCCCCCCC(=O)OCC(O)CO (centres undefined)
2.9%: nuclear beta-catenin stimulation ([1]; stimulation, at 2 µM)
inactive: nuclear beta-catenin stimulation ([1]; at 10 µM) -1.2% | insulin secretion stimulation [2] -1.1% | viability decrease [3] -3.8% | tube area decrease [4] 14.2% | GLP1 secretion stimulation [5] -3.3% | inhibition of viability [6] -2.2% | viability decrease (inhibition) [7] 44.7% | viability decrease (inhibition) [8] 44.9%

NS(=O)(=O)c1cc(-c2nn[nH]n2)c(NCc2cccs2)cc1Cl
-0.1%: nuclear beta-catenin stimulation ([1]; stimulation, at 2 µM)
inactive: nuclear beta-catenin stimulation ([1]; at 10 µM) -3% | insulin secretion stimulation [2] 6.5% | viability decrease [3] -3% | tube area decrease [4] -8.2% | GLP1 secretion stimulation [5] -0.2% | inhibition of viability [6] -19.7% | viability decrease (inhibition) [7] 2.3% | viability decrease (inhibition) [8] -10.7%

O=S1(=O)OC(c2ccc(O)cc2)(c2ccc(O)cc2)c2ccccc21
-1.3%: nuclear beta-catenin stimulation ([1]; stimulation, at 2 µM)
inactive: nuclear beta-catenin stimulation ([1]; at 10 µM) 0.1% | insulin secretion stimulation [2] 0.55% | viability decrease [3] 12.4% | tube area decrease [4] 2.5% | GLP1 secretion stimulation [5] -0.4% | inhibition of viability [6] 38.7% | viability decrease (inhibition) [7] -9.3% | viability decrease (inhibition) [8] 42.9%

COc1ccc2cc1Oc1cc3c(cc1OC)CC[N+](C)(C)[C@H]3Cc1ccc(cc1)Oc1c(OC)c(OC)cc3c1[C@@H](C2)[N+](C)(C)CC3
inactive: nuclear beta-catenin stimulation ([1]; at 10 µM) 0.3% | insulin secretion stimulation [2] 0.65% | viability decrease [3] 13.2% | tube area decrease [4] 3.3% | GLP1 secretion stimulation [5] 2.3% | inhibition of viability [6] 7.8% | viability decrease (inhibition) [7] 14% | viability decrease (inhibition) [8] 6.2%
-0.1%: nuclear beta-catenin stimulation ([1]; stimulation, at 2 µM)

COc1cc(NS(=O)(=O)c2ccc(N)cc2)nc(C)n1
10.1%: nuclear beta-catenin stimulation ([1]; stimulation, at 2 µM)
inactive: nuclear beta-catenin stimulation ([1]; at 10 µM) 1.1% | insulin secretion stimulation [2] 2.8% | viability decrease [3] -0.6% | tube area decrease [4] -13% | GLP1 secretion stimulation [5] 1% | inhibition of viability [6] -4.3% | viability decrease (inhibition) [7] -9% | viability decrease (inhibition) [8] 6.1%

Cc1ccc(C(=O)C(=O)O)cc1C
inactive: nuclear beta-catenin stimulation ([1]; at 10 µM) 1% | insulin secretion stimulation [2] 2.9% | viability decrease [3] -10.8% | tube area decrease [4] -6.7% | GLP1 secretion stimulation [5] -3.1% | inhibition of viability [6] -6.7% | viability decrease (inhibition) [7] 17.4% | viability decrease (inhibition) [8] -5%
1.8%: nuclear beta-catenin stimulation ([1]; stimulation, at 2 µM)

CCCCC(CC)COC(=O)c1ccc(N(C)C)cc1 (centres undefined)
inactive: nuclear beta-catenin stimulation ([1]; at 10 µM) 0.3% | insulin secretion stimulation [2] -2.6% | viability decrease [3] 34.1% | tube area decrease [4] 0.5% | GLP1 secretion stimulation [5] -2.3% | inhibition of viability [6] 18% | viability decrease (inhibition) [7] 32.1% | viability decrease (inhibition) [8] 48.1%
0.5%: nuclear beta-catenin stimulation ([1]; stimulation, at 2 µM)

O=C1C(c2[nH]c3ccccc3c2O)=Nc2ccccc21
1.4%: nuclear beta-catenin stimulation ([1]; stimulation, at 2 µM)
inactive: nuclear beta-catenin stimulation ([1]; at 10 µM) -0.7% | insulin secretion stimulation [2] 1.2% | viability decrease [3] 18.2% | tube area decrease [4] 27.2% | GLP1 secretion stimulation [5] 0.5% | inhibition of viability [6] 16.9% | viability decrease (inhibition) [7] 24.1% | viability decrease (inhibition) [8] 0.2%

CCN1CCCC1=O
2.9%: nuclear beta-catenin stimulation ([1]; stimulation, at 2 µM)
inactive: nuclear beta-catenin stimulation ([1]; at 10 µM) -0.1% | insulin secretion stimulation [2] 2.6% | viability decrease [3] 18.7% | tube area decrease [4] -19.9% | GLP1 secretion stimulation [5] 4.1% | inhibition of viability [6] -2.03% | viability decrease (inhibition) [7] -20.4% | viability decrease (inhibition) [8] -9.9%

CN1CCN(C(=O)C2CCCCC2)CC1
-0.3%: nuclear beta-catenin stimulation ([1]; stimulation, at 2 µM)
inactive: nuclear beta-catenin stimulation ([1]; at 10 µM) 0% | insulin secretion stimulation [2] 4.2% | viability decrease [3] -2.7% | tube area decrease [4] -5.2% | GLP1 secretion stimulation [5] 5.1% | inhibition of viability [6] 12% | viability decrease (inhibition) [7] 28.1% | viability decrease (inhibition) [8] 11.9%

C[C@H](CCC(=O)O)[C@H]1CC[C@H]2[C@H]3[C@@H](CC[C@]12C)[C@@]1(C)CC[C@@H](O)C[C@H]1C[C@@H]3O
inactive: nuclear beta-catenin stimulation ([1]; at 10 µM) -1.6% | insulin secretion stimulation [2] 1% | viability decrease [3] -8.5% | tube area decrease [4] -26.9% | GLP1 secretion stimulation [5] -1.3% | inhibition of viability [6] 7.3% | viability decrease (inhibition) [7] 6.1% | viability decrease (inhibition) [8] -6.8%
0.2%: nuclear beta-catenin stimulation ([1]; stimulation, at 2 µM)

CCCCCC=CCC=CCCCCCCCC(=O)OCC
active: viability decrease (inhibition) [8] 54.5%
inactive: nuclear beta-catenin stimulation ([1]; at 10 µM) 1.6% | insulin secretion stimulation [2] -1.8% | viability decrease [3] -40% | tube area decrease [4] 7.8% | GLP1 secretion stimulation [5] 8.5% | inhibition of viability [6] 17.5% | viability decrease (inhibition) [7] 30.9%
-0.5%: nuclear beta-catenin stimulation ([1]; stimulation, at 2 µM)

CC(=O)OC(C)OC(=O)C(C)c1ccc(-c2ccccc2)c(F)c1 (centres undefined)
0.3%: nuclear beta-catenin stimulation ([1]; stimulation, at 2 µM)
inactive: nuclear beta-catenin stimulation ([1]; at 10 µM) 3.1% | insulin secretion stimulation [2] 0.5% | viability decrease [3] -2.95% | tube area decrease [4] -36.8% | GLP1 secretion stimulation [5] -1.1% | inhibition of viability [6] 8.9% | viability decrease (inhibition) [7] 4.6% | viability decrease (inhibition) [8] -3.05%
